KB-V1 cytotox – kills drug-selected multidrug resistant KB-V1 cells | Potency, µM (doses to about 46.1 µM), usual class: cytotoxic | 400,000 tested, 3.4% active | KB-V1 MDR cells viability, CellTiter-Glo, 72 h; further: nearly all actives have a fitted effect of over 60% in size
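Drug-selected KB-V1 cells, grown in DMEM lacking phenol red with 10% FBS, receive compound titrations; after three days at 37 degrees C, surviving cell ATP is quantified by CellTiter-Glo luminescence and responses normalized and curve-fitted.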
Gal4-VP16 FLuc – inhibits Gal4-VP16 luciferase reporter, ROR gamma counter-screen; Potency, µM (highest dose often 53.6 µM), hits mostly inhibitors; AID 2546; Drosophila S2 Gal4-VP16 UAS-luciferase, luminescence, 20 h; 310,000 tested, 3.5% active;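 further: Gal4-VP16 expression switched on by copper sulfate through the metallothionein promoter; nearly all actives have a fitted effect of over 50% in size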
MCF10A rerep – DNA re-replication induction in MCF 10a cells. MCF 10A DNA re-replication, Hoechst nuclear intensity, 48 h. Potency, µM (series often up to 46.1 µM), most hits filed as activators. 350,000 tested, 2.9% active. AID 624296; further: nearly all actives have a fitted effect of over 50% in size
RORgamma inh – blocks mouse ROR gamma transcriptional activity; P51450; Drosophila S2 Gal4-RORgamma UAS-luciferase reporter, 20 h; Potency, µM (doses to about 53.6 µM), usual class: inhibitors; 310,000 tested, 5.4% active; further: nearly all actives have a fitted effect of over 60% in size
Target sequence (P51450 whole entry, looked up, the tested form may be a part): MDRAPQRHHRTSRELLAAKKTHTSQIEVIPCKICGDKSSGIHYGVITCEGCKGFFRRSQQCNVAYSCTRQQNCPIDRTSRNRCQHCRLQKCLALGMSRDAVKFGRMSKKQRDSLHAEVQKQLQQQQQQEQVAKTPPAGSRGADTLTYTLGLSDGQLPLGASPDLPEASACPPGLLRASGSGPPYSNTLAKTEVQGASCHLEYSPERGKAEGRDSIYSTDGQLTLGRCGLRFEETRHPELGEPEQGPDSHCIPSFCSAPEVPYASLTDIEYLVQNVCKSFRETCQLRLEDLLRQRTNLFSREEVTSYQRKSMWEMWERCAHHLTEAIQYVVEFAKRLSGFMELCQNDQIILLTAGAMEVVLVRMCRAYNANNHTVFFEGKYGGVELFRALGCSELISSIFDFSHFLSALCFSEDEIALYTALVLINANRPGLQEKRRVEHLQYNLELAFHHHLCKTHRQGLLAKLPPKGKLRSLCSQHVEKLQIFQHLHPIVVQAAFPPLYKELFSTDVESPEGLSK
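In this cell-based reporter format, copper sulfate (700 uM final) drives Gal4–ROR gamma fusion expression from a metallothionein promoter in Drosophila Schneider cells; compounds preincubated 1 hr, reporter read after 20 hr at ambient temperature.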
KB-3-1 cytotox – kills parental KB-3-1 adenocarcinoma cells | KB-3-1 viability, CellTiter-Glo ATP luminescence, 72 h | Potency, µM (highest dose often 46.1 µM), most hits filed as cytotoxic | 400,000 tested, 1.4% active | AID 1347075; further: nearly all actives have a fitted effect of over 60% in size
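Cytotoxicity measured as CellTiter-Glo luminescence after 72 h at 37 C. Compound titrations were pinned onto drug-naive KB-3-1 parental adenocarcinoma cells grown in DMEM with 10% FBS, and normalized data fitted to concentration-response curves.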
SW480 rerep – inducers of DNA re-replication in SW480 colon cancer cells; SW480 DNA re-replication, Hoechst DNA content imaging, 48 h; Potency, µM (highest dose often 46.1 µM), hits mostly activators; 340,000 tested, 1.8% active; further: nearly all actives have a fitted effect of over 55% in size
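Quantitative HTS format with DMSO vehicle controls; 48 hr drug incubation at 37 C, then 40 min Hoechst staining and scanning imager measurement at 405 nm excitation.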
Hits are given with their value; 0 = inactive; ? = inconclusive; - = no result given; ! = a repeat was not active; [ ] = dose if it differs, or a comment. This is a sample that favours compounds with a hit; in the whole collection about 10% have one here. The call rests on the fitted dose curve; in most records, active means well fitted curve in the direction sought with a large enough effect; inconclusive means small, poorly fitted or top-dose-only effect, or another doubt; inactive means no such curve, though single readings can be large; an effect the other way counts as inactive or inconclusive.

SMILES | KB-V1 cytotox | Gal4-VP16 FLuc | MCF10A rerep | RORgamma inh | KB-3-1 cytotox | SW480 rerep
O=C(/C=C/c1ccco1)Nc1ccc(Oc2ccc(Cl)cc2)cc1 | ? | 0 | 4.6µM | 0 | 5.8µM | ?
COc1ccc(C(=O)NNC(=O)c2cccc3ccccc23)cc1 | 0 | - | 0 | - | 0 | 0
Cc1ccc(N/C(N)=N/c2nc(C)cc(C)n2)cc1 | ? | 0 | ? | 0 | 0 | ?
COc1ccc(NC(=O)CSc2nc(-c3cccs3)cc(C(F)(F)F)n2)cc1Cl | 5.17µM | - | - | - | 0 | -
O=C(CCNC(=O)c1ccc([N+](=O)[O-])cc1)NCc1ccco1 | 0 | - | 0 | - | 0 | 0
COC(=O)c1ccc(C(=O)OC)c(NC(=O)N2CC3CCCN3c3ccccc32)c1 (configuration not stated) | 0 | - | - | - | 0 | -
Cn1c(CN2CCN(c3ccc(Cl)cc3)CC2)nc2ccccc21 | 18µM | ? | ? | 6.3µM | 0 | 0
CC(C)c1noc2ncc(C(=O)c3cc(Cl)cc(Cl)c3O)cc12 | 16.4µM | 0 | ? | 0 | ? | ?
CCOC(=O)c1c(-c2cccs2)csc1NC(=O)CN1CC(C)OC(C)C1 (configuration not stated) | 0 | 0 | 21µM | 0 | 0 | ?
O=c1c(-c2ccccc2)nc2cnc(N3CCOCC3)nc2n1-c1ccccc1 | - | 0 | - | 0 | - | -
O=C1NCC(c2ccccc2)C1C(=O)N/N=C\c1ccc(-c2cccc(Cl)c2Cl)o1 (configuration not stated) | 0 | 0 | ? | 0 | 0 | 0
CCC(C)NC(=O)c1ccc2nc(-c3ccc(OC)c(OC)c3)c(-c3ccc(OC)c(OC)c3)nc2c1 (configuration not stated) | 0 | 0 | 15µM | 0 | 0 | ?
O=C(Nc1cccc([N+](=O)[O-])c1)c1ccc([N+](=O)[O-])o1 | ? | - | - | - | 0 | -
Cc1csc(NC(=O)c2ccc(C)c(S(=O)(=O)N3CCCCC3)c2)n1 | 9.2µM | 0 | 0 | 0 | ? | 0
O=C(Nc1ccc2c(c1)CCCN2C(=O)c1cccs1)c1ccc(F)c(F)c1 | 0 | - | - | - | ? | -
Cn1c(=O)c(=O)n(C)c2cc(NS(=O)(=O)c3ccc(Br)cc3)c(Cl)cc21 | 0 | - | - | - | 0 | -
CCn1c2ccccc2c2cc([N+](=O)[O-])ccc21 | ? | 0 | 0 | 0 | ? | 0
COc1ccc(/C=N/NC(=O)c2cccnc2)cc1COc1ccc(NC(C)=O)cc1 | ? | 0 | 4.1µM | 0 | 0 | 8.2µM
O=C(Nc1ccc(N2CCOCC2)cc1)c1cnsn1 | 0 | 1.78µM | 0 | 2µM | 0 | 0
O=c1[nH]c2ccc(Cl)cc2c(-c2ccccc2)c1N1CCN(c2ccccn2)CC1 | 13µM | 0 | 0 | 0 | 0 | ?
Cc1sc2c(c1C)c(=O)n(-c1ccccc1)c(=O)n2CC(=O)c1ccc(Cl)cc1 | 0 | - | - | - | 0 | -
Nc1c(-c2nc(-c3ccccc3Cl)no2)nnn1-c1ccccc1F | 0 | - | - | - | 0 | -
Cc1cccc(Nc2nc(N3CCOCC3)nc(N3CCOCC3)n2)c1 | 0 | 0 | 0 | 0 | 0 | 0
CC(C)c1ccc(/C=C/C(=O)N2CCOCC2)cc1 | 0 | 0 | ? | 0 | 0 | 0
COC(=O)C(=O)C/C(=N/Nc1ncnc2ccccc12)c1ccc(Cl)cc1 | ? | ? | 0 | 11µM | ? | 0
SMILES | KB-V1 cytotox | Gal4-VP16 FLuc | MCF10A rerep | RORgamma inh | KB-3-1 cytotox | SW480 rerep
CCCC[C@H]1CCCO[C@@](C(=O)NCc2ccc(C)o2)(C(F)(F)F)C1 | - | 0 | - | 0 | - | -
COc1ccc(C(=O)Cc2ccc(OC)c(OC)c2)cc1 | 23µM | 0 | 0 | 0 | 0 | 0
O=Nc1c(-c2ccccc2)[nH]n(-c2ccccc2)c1=O | 0 | 16µM | 0 | ? | 0 | 0
O=C(NCCc1ccccc1)c1coc(=O)c(Br)c1 | ? | 0 | ? | 0 | ? | 10µM
c1ccc(Cn2nnnc2C(c2cccs2)N2CCc3ccccc3C2)cc1 (configuration not stated) | 0 | ? | ? | 0 | 0 | ?
CC(C)Cn1nc(NC(=O)c2ccco2)c2cc3ccccc3nc21 | ? | 0 | ? | 0 | ? | 16.4µM
COc1cccc(-c2csc(N3CCN(C(=S)Nc4ccccc4Cl)CC3)n2)c1 | 0 | ? | 0 | 11.2µM | 0 | 0
Cc1ccc(/C=C/c2onc(C)c2S(=O)(=O)N2CCC(C(=O)NCC(C)c3ccccc3)CC2)cc1 (configuration not stated) | 0 | - | - | - | 0 | -
Nc1nc(NCCO)nc(NC2CCCCC2)c1[N+](=O)[O-] | 0 | 0 | 26µM | 0 | 0 | ?
CCN(CC)S(=O)(=O)c1ccc2[nH]cc(C(=O)NCCN3CCCCCC3)c(=O)c2c1 | 0 | 0 | 0 | 0 | 0 | 0
CN1CCN(/C=N/c2c(C#N)cnn2Cc2ccccc2)CC1 | 10µM | 0 | 0 | 0[10 µM] | 0 | 0
Cc1ccc(C(=O)Nc2nccs2)cc1S(=O)(=O)N1CCCCC1 | ? | ? | 0 | 14µM | 0 | 0
CCc1nnc(SCc2nc(-c3ccccc3)oc2C)c2cc3sccc3n12 | 0 | - | - | - | 0 | -
Cn1c(=S)[nH]c2sc3c(c2c1=O)CCC(C(C)(C)C)C3 (configuration not stated) | - | 1µM | - | 0.316µM | - | -
Cc1cccc(C)c1NC(=S)N1CCCN(Cc2ccc(F)cc2)C1 | 0 | 0 | 0 | 14µM | 0 | 0
CC(=O)c1cccc(NC(=S)NC(=O)c2ccccc2)c1 | ? | ? | 0 | 8.9µM | 0 | 0
COc1cc(/C=N/Nc2nc(=O)[nH]nc2C)cc([N+](=O)[O-])c1O | ? | 0 | 0 | 0 | 0 | 0
Cc1ccc2c(=O)cc(C(=O)Nc3ccc(S(=O)(=O)N(C)c4ccccc4)cc3)oc2c1C | ? | - | - | - | 0 | -
O=C(Cc1ccc(Cl)cc1)Nc1ccncc1 | 0 | 2.8µM | 0 | ? | 0 | 0
O=C(CS(=O)c1ccc(C(F)(F)F)cc1[N+](=O)[O-])Oc1ccc(Cl)cc1 (configuration not stated) | 0 | ? | 13µM | ? | ? | ?
O=C1c2ccccc2C(=O)N1Cc1ccc2c(c1)OCO2 | ? | 0 | 0 | 0 | 0 | 0
Cc1ccc2nc(N/N=C/c3ccco3)cc(C)c2c1 | ? | ? | 16.4µM | 6.31µM | 0 | ?
COc1ccc2nc3cccc(OC)c3nc2c1 | 0 | ? | 1.3µM | ? | 0 | ?
COc1cc(C(=O)N=c2sc3ccccc3n2C)cc(OC)c1OC | 4.61µM | 0 | 0 | 0 | 0 | 0
COc1ccc(NC(=O)c2ccc3c(=O)n(Cc4ccco4)c(=S)[nH]c3c2)c(OC)c1 | 0 | 0 | 0 | ? | 0 | 0
CC[C@H](CO)Oc1cc(NCc2ccc(Cl)c(Cl)c2)c2ncn(C(C)C)c2c1 | 0 | - | 21µM | - | ? | 0
COc1ccc(-c2noc(COC(=O)c3ccco3)n2)cc1OC | 0 | - | 0 | - | 0 | 0

Bioassay records (PubChem)
